Laboratory results from PubChem BioAssay (NCI).
The panel holds about 79,000 compounds, 15% with a hit somewhere; the sample as a whole holds those more often. A number with no mark means an inactive call. The source made the active and inactive calls. Cut-off read from the data, not from the text of the source: active = growth inhibition above about 70%; inactive = the rest. Where a SMILES comes first, the peptide text is derived from it. [ ]: non-standard residue; d: D form. ξ: configuration not given here. ξF = NC(Cc1ccccc1)C(=O)O

Experiments:
[1] = NCI Yeast Anticancer Drug Screen. Data for the rad50 strain (AID 155);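 note: 0% = growth of vehicle-only cultures of the same strain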; conditions: S. cerevisiae rad50 strain growth inhibition; at 50.0 µM; active compounds read high
Summary of the method: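 Compounds were tested on a yeast strain with an engineered DNA damage repair alteration; the reported value is growth inhibition normalised to vehicle treatment.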

[2] = NCI Yeast Anticancer Drug Screen. Data for the mec2-1 strain (AID 157); conditions: S. cerevisiae mec2-1 strain, at 50.0 µM, active compounds read high
Summary of the method: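 Readout is yeast growth inhibition, normalised to vehicle-treated controls, in the mec2-1 strain exposed to compound.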

[3] = NCI Yeast Anticancer Drug Screen. Data for the sgs1 mgt1 strain (AID 161);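 note: 0% = growth of cultures given vehicle only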; conditions: S. cerevisiae sgs1 mgt1 strain, at 50.0 µM, active compounds read high
Summary of the method: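 Percent growth inhibition was derived by comparing compound-exposed mutant yeast with vehicle-exposed cultures. The strain carries alterations in DNA damage repair.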

[4] = NCI Yeast Anticancer Drug Screen. Data for the cln2 rad14 strain (AID 165);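 note: 0% = growth equal to vehicle treated cultures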; conditions: S. cerevisiae cln2 rad14 strain, at 50.0 µM, active compounds read high
Summary of the method: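 Relative to vehicle controls, growth inhibition of compound-treated cln2 rad14 yeast was recorded.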

[5] = NCI Yeast Anticancer Drug Screen. Data for the bub3 strain (AID 167); conditions: S. cerevisiae bub3 mutant strain, at 50.0 µM, active compounds read high
Summary of the method: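 Growth of a checkpoint-deficient yeast mutant is measured after compound exposure. Values represent inhibition relative to vehicle.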

[6] = NCI Yeast Anticancer Drug Screen. Data for the mlh1 rad18 strain (AID 175); conditions: S. cerevisiae mlh1 rad18 strain growth inhibition; at 50.0 µM; active compounds read high
Summary of the method: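 Test agents were incubated with a yeast strain of defined genotype (DNA damage repair defect). Inhibition of growth was derived by comparison with vehicle-exposed cultures.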

Compound | growth inhibition [1] | growth inhibition [2] | growth inhibition [3] | growth inhibition [4] | growth inhibition [5] | growth inhibition [6]
O=C(CCc1ccc(O)c(O)c1)c1ccc(O)c(O)c1O | 2.05% | -19.9% | 9.1% | 2.6% | -17.1% | -33.9%
COc1cc(C)c2c(c1C=O)Oc1c(c(C)c(O)c3c1C(O)OC3=O)OC2=O (configuration not stated) | 25.3% | -7.65% | 4.85% | 25.6% |  | -60.3%
CCOC(=O)C(CNc1ccccc1)C(=O)OCC | -25.4% | -3.05% |  |  |  | -11.7%
O=C1c2ccccc2C(=O)N1CNc1ccc(Cl)cn1 | -18.9% | -43.9% |  |  |  | -24.6%
O=C(/C=C(\[O-])c1ccccc1)CCCCCCC(=O)/C=C(\[O-])c1ccccc1.O=C(/C=C(\[O-])c1ccccc1)CCCCCCC(=O)/C=C(\[O-])c1ccccc1.O=C(/C=C(\[O-])c1ccccc1)CCCCCCC(=O)/C=C(\[O-])c1ccccc1.[La+3].[La+3] | -2.3% | -8.75% | 5.5% |  | 12.3% | -10.1%
COC(=O)/C(=N\NC(=S)NN)C(C(=O)OC)C(=O)C(=O)Nc1cccc(C(F)(F)F)c1 (configuration not stated) | 0.3% | 1.4% | 8.9% | 5.6% |  | 24.1%
O=C(O)c1cn(C2CC2)c2cc(N3CCNCC3)c(F)cc2c1=O | 8.9% | -6.4% | -13.1% |  | -19.5% | -0.35%
O=C1Nc2ccccc2/C1=N/N=C/c1cc(Cl)cc(Cl)c1O | 32.7% | 9.4% |  |  |  | 20.1%
Nc1n[nH]c(=S)n1-c1ccc(Cl)cc1 | -14.3% | -29.6% |  |  |  | -13%
OCC(CO)(CO)COCC(CO)(CO)COCC(CO)(CO)CO | -43% | -42.5% | -20.9% |  | -9.15% | -25.1%
O=S(=O)(O)c1cc(O)c2c(O)cc(S(=O)(=O)O)cc2c1 | -0.75% | -20.1% | -21.2% |  |  | -4.7%
CCCCCC(O)(CCCCC)CCCCCCCCC1=C(O)c2ccccc2C(=O)C1=O | -17.7% | -18.6% | -0.15% | 5.75% |  | -79.2%
COC(=O)c1nc(Br)cnc1N | 8.05% | -8.4% | 2.1% |  | 4% | -0.45%
O=C(/C=C(\[O-])c1ccccc1)CCCCCCC(=O)/C=C(\[O-])c1ccccc1.O=C(/C=C(\[O-])c1ccccc1)CCCCCCC(=O)/C=C(\[O-])c1ccccc1.O=C(/C=C(\[O-])c1ccccc1)CCCCCCC(=O)/C=C(\[O-])c1ccccc1.[Nd+3].[Nd+3] | 26.4% | 22.5% | 30.1% |  | 31.2% | 22.1%
[O-]c1ccccc1/C=N/C(/N=C/c1ccccc1[O-])c1ccccc1O.[O-]c1ccccc1/C=N/C(/N=C/c1ccccc1[O-])c1ccccc1O.[Zr+4] | 0.55% | 6.4% | -1.6% |  | 14.2% | 2.4%
CC(=O)[CH-]C(=O)c1ccccc1.CC(=O)[CH-]C(=O)c1ccccc1.O=S(=O)([O-])c1cc([O-])c2c([O-])cc(S(=O)(=O)[O-])cc2c1.[Na+].[Zr+4] | 21.3% | -7.6% | 25.6% |  | 37.9% | 10.8%
Cc1ccc(N2CSC(=S)N(c3ccc(C)cc3)C2)cc1 | -10.4% | -25.9% |  |  |  | 46.6%
CC(=O)[C-](C(C)=O)c1ccccc1.CC(=O)[C-](C(C)=O)c1ccccc1.CC(=O)[C-](C(C)=O)c1ccccc1.[Cl-].[Zr+4] | 27.4% | 28.8% | 0.35% |  | 14.8% | 
c1ccc(-c2cccc3ccccc23)cc1 | 32.6% | 6.7% | 2.65% |  | -11.2% | 
CCOc1ccc(N2C(=O)C3C4c5ccccc5C(c5ccccc54)C3C2=O)cc1 (configuration not stated) | 27% | 6.45% |  |  |  | 29%
CC(=O)C(C(C)=O)c1ccccc1 | -5.15% | 2.7% | 3.05% |  |  | -5.75%
CC(=O)CC(=O)N1CCN(C(=O)CC(C)=O)CC1 | -16.9% | -16.8% |  |  |  | -23.3%
COc1ccc(NCc2ccc(C)cc2)cc1 | -2.55% | -17.1% |  |  |  | 3.45%
CN1C2CCC1CC(OC(=O)C(O)c1ccccc1)C2 (configuration not stated) | 9.3% | -3.75% | -27.9% |  | -35.8% | 7.45%
Cc1nc(-[n+]2nc(-c3ccccc3)nn2-c2ccccc2)sc1C | 3.3% | -15.2% | -18.9% |  | -26.8% | 7.4%
C[N+]12OC3CC1C1OC1C2C3 (configuration not stated) | -4.55% | -9.4% |  |  |  | 25.4%

Compound | growth inhibition [1] | growth inhibition [2] | growth inhibition [3] | growth inhibition [4] | growth inhibition [5] | growth inhibition [6]
O=C(O)CCNC(=O)c1ccccc1 | -6.2% | -7.4% | -20% |  |  | -12.8%
COc1cc(-c2cc(=O)c3c(O)cc(O)cc3o2)cc(OC)c1OC | -8.15% | -10.7% |  |  |  | 40%
NC(CCC(=O)OCc1ccccc1)C(=O)OCc1ccccc1 (configuration not stated) | -0.95% | -14.3% |  |  |  | 9.25%
COC(=O)/C=C\C(C#N)(C#N)N=Cc1ccsc1 | 67.9% | 75.5% (active) | 79.8% (active) | 29.6% |  | 87.6% (active)
O=C1c2ccccc2-c2c1c1ccccc1c(=O)n2-c1cccnc1 | 63.5% | 6.95% | 26.2% | 32.3% |  | -9.05%
COc1ccccc1Oc1ccc(N=Cc2ccc(C)cc2)cc1 | -16.4% | -25.3% |  |  |  | 5.3%
O=C(CC(CC(=O)c1ccccc1)c1ccco1)c1ccccc1 | 2.6% | -17.2% |  |  |  | -8.65%
O=C(O)/C=C/C(=O)Nc1cc(Cl)c(Cl)cc1Cl | -11.3% | -3.25% |  |  |  | -10.9%
Cn1/c(=N\N=C\C(=O)O)sc2ccccc21 | -6.1% | -13.8% |  |  |  | 10.1%
O=C(/C=C(\[O-])c1ccccc1)CCCCCCC(=O)/C=C(\[O-])c1ccccc1.O=C(/C=C(\[O-])c1ccccc1)CCCCCCC(=O)/C=C(\[O-])c1ccccc1.O=C(/C=C(\[O-])c1ccccc1)CCCCCCC(=O)/C=C(\[O-])c1ccccc1.[Y+3].[Y+3] | 7.3% | -3.7% | 8.75% |  |  | -1.85%
COc1ccccc1N1C(=O)CC(Sc2ccccc2N)C1=O (configuration not stated) | -2.4% | -19.4% |  |  |  | 13.1%
C=C1CCN(c2ccccc2)C1=O | 5.3% | -2.6% | -5.15% |  |  | -4.55%
CC(C)Cc1ccc(C(C)C(=O)O)cc1 (configuration not stated) | 0.5% | 9.7% | -4.5% |  | -26.1% | 
NC(Cc1ccccc1)C(=O)NCC(=O)NCC(=O)O (stereo not drawn) (H-[ξF]-Gly-Gly-OH) | 13% | -1.35% |  |  |  | 4.55%
COc1ccc(C2NC(=O)c3ccccc3N2)c(OC)c1OC (configuration not stated) | -8.55% | -20.5% |  |  |  | -16.4%
N#[N+]c1c(O)cc(S(=O)(=O)O)c2ccccc12 | -21.6% | -8.45% |  |  |  | -10.4%
N#C/C(=C\c1ccc(-c2ccccc2)cc1)C(N)=O | 32% | 8.6% |  |  |  | 27.6%
COc1ccc(-c2cc(=O)c3c(O)cc(C)cc3o2)cc1OC | -23.9% | -25.6% |  |  |  | -21.6%
S=C1SCN(Cc2ccccc2)CN1Cc1ccccc1 | -10.1% | -26.1% |  |  |  | -13.3%
O=c1c(=O)n(CCO)n(CCO)c(=O)n1CCO | -29.7% | -28.9% |  |  |  | -18.1%
COc1cc(C2N(c3ccccc3)CCN2c2ccccc2)cc(OC)c1OC | 59% | 62.9% |  |  |  | 43.1%
Cc1ccc(S(=O)(=O)Nc2ccccc2C2Nc3ccccc3C(=O)O2)cc1 (configuration not stated) | -23.5% | -7.4% |  |  |  | -13.1%
O=C(O)c1ccccc1Oc1ccccc1C(=O)O | -8.75% | -22.9% |  |  |  | -22.6%
COc1ccc(N=c2ssc(SC)c2-c2ccccc2)cc1 | 15.4% | -11.4% |  |  |  | -0.8%
O=C(NC(CO)C(O)c1ccc([N+](=O)[O-])cc1)C(Cl)Cl (configuration not stated) | -32.2% | -35.6% |  |  |  | -19.5%
